± gives the standard deviation of the averaged measurements.

The assay relates to IL-6-GFP PC-9. The assay can be described thus: cell viability (CCK-8 OD) relative to DMSO control (fraction of control); higher = more viable cells. Particulars: compound concentration: 10 uM; treatment time: 48 h. The essentials: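 A purchased 510-compound library was screened at a final 10 μM for 48 h against PC-9 and PC-9GR lung cancer cells overexpressing IL-6-GFP via a lentiviral construct, seeded at 3000 cells/well in 96-well plates. GFP imaging was done on a parallel plate set. For viability, CCK-8 absorbance was recorded and each well's optical density was divided by that of the vehicle control well. There were two independent replicates.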
In the case of `O=NN(CCCl)C(=O)NC1CCCCC1` [Lomustine], the cell viability was 0.9506 ± 0.0079.

On to `CN1C(C(=O)Nc2ccccn2)=C(O)c2sc(Cl)cc2S1(=O)=O` [Lornoxicam], for which the cell viability is 1.1 ± 0.23.

In turn, `CC(C)C(=O)Nc1ccc([N+](=O)[O-])c(C(F)(F)F)c1` [Flutamide] showed a cell viability of 1.2 ± 0.53.

The compound `CNC(=O)c1ccccc1Sc1ccc2c(/C=C/c3ccccn3)n[nH]c2c1` [Axitinib] yielded a cell viability of 0.532 ± 0.05.

As for `Cl.NC1=NCC2c3ccccc3Cc3ccccc3N12` (configuration not stated) [Epinastine HCl], the cell viability amounted to 1.22 ± 0.014.

Consider `CN(C)CCC(c1ccc(Br)cc1)c1ccccn1.O=C(O)/C=C\C(=O)O` (configuration not stated) [Brompheniramine hydrogen maleate], for which the cell viability came to 1.09 ± 0.15.

`O=C(OCCOCCO)c1ccccc1Nc1cccc(C(F)(F)F)c1` [Etofenamate] came in with a cell viability of 1.24 ± 0.13.

For `C=C(NC(=O)C(=C)NC(=O)c1csc(C2=NC3c4csc(n4)C4NC(=O)c5csc(n5)C(C(C)(O)C(C)O)NC(=O)C5CSC(=N5)/C(=C/C)NC(=O)C(C(C)O)NC(=O)c5csc(n5)C3(CC2)NC(=O)C(C)NC(=O)C(=C)NC(=O)C(C)NC(=O)C(C(C)CC)NC2C=Cc3c(C(C)O)cc(nc3C2O)C(=O)OC4C)n1)C(N)=O` (configuration not stated) [Thiostrepton], the cell viability was 0.412 ± 0.15.

The compound `CN(C)CCN1C(=O)c2cccc3cc(N)cc(c23)C1=O` [Amonafide] showed a cell viability of 0.425 ± 0.076.

In the case of `CCC1(O)CC2CN(CCc3c([nH]c4ccccc34)C(C(=O)OC)(c3cc4c(cc3OC)N(C=O)C3C(O)(C(=O)OC)C(OC(C)=O)C5(CC)C=CCN6CCC43C65)C2)C1` (configuration not stated) [Vincristine], the cell viability was found to be 0.631 ± 0.041.

In the case of `Cc1cnc(C(=O)NC2CCCCC/C=C\C3CC3(C(=O)NS(=O)(=O)C3CC3)NC(=O)C3CC(Oc4nc5ccccc5c5ccccc45)CN3C2=O)cn1` (configuration not stated) [Paritaprevir (ABT-450)], the cell viability came to 0.874 ± 0.28.

As for `CCC(C)(Oc1ccc(C2(c3ccc(OC(C)(CC)C(=O)O)cc3)CCCCC2)cc1)C(=O)O` (configuration not stated) [Clinofibrate], the cell viability was 1.23 ± 0.42.

Compound `CCOc1ccccc1OCCNC(C)Cc1ccc(OC)c(S(N)(=O)=O)c1` (configuration not stated) [Tamsulosin] registered a cell viability of 1.316 ± 0.0058.

As to `Nc1ncn(C2OC(CO)C(O)C2O)c(=O)n1` (configuration not stated) [Azacitidine], the cell viability was 0.895 ± 0.15.

In the case of `Nc1ccccc1NC(=O)c1ccc(CNC(=O)OCc2cccnc2)cc1` [Entinostat (MS-275)], the cell viability turned out to be 0.465 ± 0.028.

`FC(F)(F)c1ccc(CNc2ccc(Cc3c[nH]c4ncc(Cl)cc34)cn2)cn1` [Pexidartinib (PLX3397)] yielded a cell viability of 0.898 ± 0.048.

`COC1CC2CCC(C)C(O)(O2)C(=O)C(=O)N2CCCCC2C(=O)OC(C(C)CC2CCC(OCCO)C(OC)C2)CC(=O)C(C)/C=C(\C)C(O)C(OC)C(=O)C(C)CC(C)/C=C/C=C/C=C/1C` (configuration not stated) [Everolimus (RAD001)] had a cell viability of 0.66 ± 0.29.

The compound `Cc1cn(-c2cc(NC(=O)c3ccc(C)c(Nc4nccc(-c5cccnc5)n4)c3)cc(C(F)(F)F)c2)cn1` [Nilotinib (AMN-107)] returned a cell viability of 1.135 ± 0.0089.

The compound `CCC1(O)C(=O)OCc2c1cc1n(c2=O)Cc2cc3c(CN(C)C)c(O)ccc3nc2-1.Cl` (configuration not stated) [Topotecan HCl] showed a cell viability of 0.355 ± 0.11.

Turning to `CC(CCC(=O)NCCS(=O)(=O)O)C1CCC2C3C(O)CC4CC(O)CCC4(C)C3CCC12C` (configuration not stated) [Tauroursodeoxycholic Acid (TUDCA)], the cell viability came to 1.24 ± 0.23.

For the compound `O=C(O)CCC(=O)c1ccc(-c2ccccc2)cc1` [Fenbufen], the cell viability is 1.08 ± 0.12.

The compound `COC(=O)C(Cc1ccccc1)NC(=O)C(N)CC(=O)O` (configuration not stated) [Aspartame] showed a cell viability of 0.819 ± 0.06.

Consider `CNC(=O)c1cc(Oc2ccc(NC(=O)Nc3ccc(Cl)c(C(F)(F)F)c3)cc2)ccn1` [Sorafenib], for which the cell viability came out at 0.565 ± 0.1.

In turn, `CCC(=O)OC1(C(=O)SCF)C(C)CC2C3CC(F)C4=CC(=O)C=CC4(C)C3(F)C(O)CC21C` (configuration not stated) [Fluticasone propionate] yielded a cell viability of 0.821 ± 0.024.

As to `Cc1c(Cl)cccc1Nc1ccccc1C(=O)O` [Tolfenamic Acid], the cell viability was 1.18 ± 0.046.

For `CC(C)Cc1ccc(C(C)C(=O)OCc2ccccn2)cc1` (configuration not stated) [Ibuprofen piconol], the cell viability came out at 1.17 ± 0.096.

Compound `O=C([O-])CC(O)(CC(=O)[O-])C(=O)[O-].O=C([O-])CC(O)(CC(=O)[O-])C(=O)[O-].[BiH6+3].[K+].[K+].[K+]` [Gastrodenol] had a cell viability of 0.986 ± 0.29.

The values above are taken from the supplement of paper PMC8866396.
